Values joined by “and” are separate entries in the source; they are usually repeats but may differ in a detail not shown here. Equal entries are not always repeated. Unmarked numbers belong to inactive results. Results filed as inconclusive are left out. Active and inactive are the calls of the source. Unless noted, calls come from the whole dose curve; as a rule, active = well fitted curve in either direction with a large enough effect (not every such curve was filed as active); inconclusive = small, poorly fitted or top-dose-only effect, or another doubt; inactive = flat fitted curve, though single readings scatter.
Tests used:
[1] = AP1 Signaling Pathway (AID 357); settings: ME-180 AP-1-bla reporter, EGF-induced, beta-lactamase ratio, 5 h; series mostly up to 17.2 µM; note: % is set by controls: 0 for no effect and ±100 for the full control effect
How it was run: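 ME-180 cells with beta-lactamase reporter under AP-1 response element, stimulated with EC50 EGF; compounds tested in titration series, 5 h at 37 °C. CCF4 substrate added 2.5 h at room temperature; 460/530 nm emission ratio gave %activity and AC50.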

[2] = NFAT Signaling Pathway (AID 444); settings: Jurkat NFAT-bla M1, carbachol, beta-lactamase ratio, 5 h; at 17.2 µM (top of the series) unless noted;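 note: carbachol stimulus at about its EC50 of 1 µM final; % is set by controls: 0 for no effect and ±100 for the full control effect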
How it was run: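 Jurkat cells with NFAT-driven β-lactamase reporter and co-expressed M1 receptor, stimulated with carbachol (final 1 uM, ~EC50), compound titration, 5 h at 37 °C. CCF4 loaded 1 h at RT; 460/530 nm ratio gave %activity and AC50.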

[3] = molecular target: Cytochrome P450 1A2 (Homo sapiens) (UniProt P05177); experiment: p450-cyp1a2 (AID 410; calls by dose curve; note: potency is the fitted concentration of half-maximal effect;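 for activity change, negative = inhibition: -100% = full effect of reference inhibitor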); settings: recombinant CYP1A2, luciferin-ME demethylation, luminescence; series mostly up to 25.6 µM
How it was run: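 Luminescent demethylation readout: Luciferin-ME (100uM, equal to Km) turned over by 20nM CYP1A2 for 60 min at room temperature after NADPH regeneration addition, following 10 min compound preincubation. Normalization used 57 uM furafylline as full inhibition.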

[4] = Cell Viability - BJ (AID 421; calls by dose curve;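 note: potency is the fitted concentration of half-maximal effect; cells exposed to compound for 40 hours at 37 °C before readout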); settings: BJ fibroblast viability, qHTS
How it was run: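 Cytotoxicity as drop in intracellular ATP (CellTiter-Glo, 20 min RT) after 40 hr compound exposure of BJ fibroblasts at 37 °C. Titrations scaled between DMSO and 100 uM tamoxifen, Hill-fitted for AC50.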

[5] = Cell Viability - Jurkat (AID 426;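 active = dose-dependent loss of cell ATP signal giving a full or clear fitted curve, ranked by lower potency value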;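 note: potency is the fitted concentration of half-maximal effect; cells exposed to compound for 40 hours at 37 °C before ATP read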); settings: qHTS
How it was run: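 Cytotoxicity taken as drop in cellular ATP (CellTiter-Glo luminescence, 20 min room temperature) after 40 hr, 37C treatment of 5000 Jurkat Clone E6-1 cells per well; concentration-response fitted with Hill equation for AC50.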

[6] = Cell Viability - Hek293 (AID 427;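 active = compounds whose dose-response curve shows a full or clear partial loss of cell viability, called from curve shape rather than a numeric limit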;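 note: potency is the fitted concentration of half-maximal effect; cells exposed to compound for 40 hours at 37 °C before reading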); settings: qHTS
How it was run: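 Luminescent ATP content (CellTiter-Glo, 20 min at room temperature) was measured after a 40 hr, 37 °C compound exposure of HEK293 cells. AC50 values came from Hill-equation fits of qHTS concentration-response data normalized to DMSO and 100 uM tamoxifen.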

[7] = Cell Viability - HepG2 (AID 433; calls by dose curve;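 note: potency is the fitted concentration of half-maximal effect; cells exposed to compound for 40 hours; potency for ATP loss meaning cytotoxicity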); settings: qHTS
How it was run: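 HepG2 cells, 1500 per well, treated 40 hr at 37 °C in complete medium; viability from intracellular ATP by CellTiter-Glo luminescence. Normalized to DMSO and 100 uM tamoxifen; AC50 from Hill fit of qHTS concentration-response.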

[8] = Cell Viability - MRC5 (AID 434; calls by dose curve;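 note: potency is the fitted concentration of half-maximal effect; cells exposed to compound for 40 hours at 37 °C; potency reflects cytotoxicity seen as loss of intracellular ATP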); settings: MRC5 lung fibroblast viability, qHTS
How it was run: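 ATP luminescence read-out (CellTiter-Glo, 20 min RT) after 40 hr, 37 °C compound exposure of 1500 MRC5 cells/well. Data normalized to DMSO (basal) and 100 uM tamoxifen (100% inhibition); AC50 from standard Hill equation.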

[9] = Cell Viability - SK-N-SH (AID 435; calls by dose curve;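 note: potency is the fitted concentration of half-maximal effect; compound exposure lasted 40 h at 37 °C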); settings: SK-N-SH neuroblastoma cell viability qHTS
How it was run: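 SK-N-SH neuroblastoma cells (1500/well) treated 40 h at 37 °C in complete medium; viability read as cellular ATP by CellTiter-Glo luminescence. Normalized to DMSO and 100 uM tamoxifen; AC50 from Hill fits of qHTS concentration-response.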

[10] = molecular target: Lysosomal acid glucosylceramidase (Homo sapiens) (UniProt P04062); experiment: Glucocerebrosidase-p2 (AID 348; in the data active = potency below about 10 µM; note: potency is the fitted concentration of half-maximal effect); settings: purified GBA, blue fluorogenic substrate, 40 min
How it was run: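 Normal human glucocerebrosidase (0.2 nM) with blue fluorogenic substrate (80 uM final) in citrate/phosphate pH 5.9 with 10mM sodium taurocholate, 0.01% tween-20; 40 min RT, NaOH/glycine stop; fluorescence Ex 365/Em 440; AC50 from a titration from 0.6 nM upwards.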

Sequence of Cytochrome P450 1A2 (Homo sapiens) (P05177 whole entry, looked up): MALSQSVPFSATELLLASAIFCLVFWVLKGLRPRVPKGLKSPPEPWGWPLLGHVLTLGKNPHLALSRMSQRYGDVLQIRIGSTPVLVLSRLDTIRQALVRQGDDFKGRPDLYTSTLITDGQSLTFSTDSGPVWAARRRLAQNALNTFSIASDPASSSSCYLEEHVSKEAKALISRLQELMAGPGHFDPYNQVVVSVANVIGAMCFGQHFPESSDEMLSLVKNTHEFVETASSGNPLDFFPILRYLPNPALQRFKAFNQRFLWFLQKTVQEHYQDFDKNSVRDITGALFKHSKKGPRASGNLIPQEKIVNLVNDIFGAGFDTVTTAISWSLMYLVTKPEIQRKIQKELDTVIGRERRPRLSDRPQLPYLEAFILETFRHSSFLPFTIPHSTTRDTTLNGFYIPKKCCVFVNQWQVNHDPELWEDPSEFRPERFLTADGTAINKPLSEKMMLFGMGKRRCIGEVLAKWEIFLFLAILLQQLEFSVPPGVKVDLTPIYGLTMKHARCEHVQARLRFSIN
Sequence of Lysosomal acid glucosylceramidase (Homo sapiens) (P04062 whole entry, looked up): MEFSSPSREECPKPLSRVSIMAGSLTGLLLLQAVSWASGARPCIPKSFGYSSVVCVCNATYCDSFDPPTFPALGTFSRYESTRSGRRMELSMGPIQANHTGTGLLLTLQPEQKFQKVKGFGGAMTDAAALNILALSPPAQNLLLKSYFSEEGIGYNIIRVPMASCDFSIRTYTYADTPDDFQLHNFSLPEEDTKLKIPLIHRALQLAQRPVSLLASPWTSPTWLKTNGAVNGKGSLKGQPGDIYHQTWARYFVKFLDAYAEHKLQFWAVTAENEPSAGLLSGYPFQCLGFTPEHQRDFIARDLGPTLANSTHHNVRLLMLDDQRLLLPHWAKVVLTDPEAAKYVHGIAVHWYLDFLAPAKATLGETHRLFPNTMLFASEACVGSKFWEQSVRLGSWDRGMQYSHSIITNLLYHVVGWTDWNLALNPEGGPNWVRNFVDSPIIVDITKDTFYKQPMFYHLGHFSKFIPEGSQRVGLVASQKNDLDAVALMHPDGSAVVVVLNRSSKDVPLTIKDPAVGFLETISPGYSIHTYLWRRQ

N[C@H](CC(=O)O)C(=O)O
outcome [1]: inactive | activity change, negative = inhibition [2]: 13.7% [at 38 µM]

CCSc1ccc2c(c1)N(CCCN1CCN(C)CC1)c1ccccc1S2
Potency [3]: 0.316 µM (active)

Cc1ncc(C[n+]2csc(CCO)c2C)c(N)n1
outcome [1]: inactive | activity change, negative = inhibition [2]: -0.747%

C[C@H](CCC(=O)O)[C@H]1CC[C@H]2[C@@H]3CC[C@@H]4C[C@H](O)CC[C@]4(C)[C@H]3C[C@H](O)[C@]12C
Potency [4]: > 92 µM | Potency [5]: > 92 µM | Potency [6]: > 92 µM | Potency [7]: > 92 µM | Potency [8]: > 92 µM | Potency [9]: > 92 µM

CCCCC(=O)O[C@H]1CC[C@H]2[C@@H]3CCc4cc(O)ccc4[C@H]3CC[C@]12C
outcome [1]: inactive

O=C(O)Cc1cc(I)c(Oc2ccc(O)c(I)c2)c(I)c1
outcome [1]: inactive | Potency [3]: 12.6 µM (active) | activity change, negative = inhibition [2]: -22.7%

CC(=O)Oc1cccc2c1C(=O)c1c(OC(C)=O)cc(C(=O)O)cc1C2=O
outcome [1]: inactive | activity change, negative = inhibition [2]: -21.4%

COc1cc(S(C)=O)ccc1-c1nc2ncccc2[nH]1 (centres undefined)
outcome [1]: inactive | Potency [3]: 0.251 µM (active) | activity change, negative = inhibition [2]: 21.1%

CCCOc1cc(N)ccc1C(=O)OCCN(CC)CC
outcome [1]: inactive | Potency [3]: 12.6 µM (active)

CCCC(CCC)C(=O)OC1C[C@H]2CC[C@@H](C1)[N+]2(C)C (some centres undefined)
outcome [1]: inactive | activity change, negative = inhibition [2]: -90.3% (active)

O=C(O)c1ccc(OCCn2ccnc2)cc1
outcome [1]: inactive | activity change, negative = inhibition [2]: -10.7%

CC1(C)S[C@@H]2[C@H](NC(=O)C3(N)CCCCC3)C(=O)N2[C@H]1C(=O)O
outcome [1]: inactive | activity change, negative = inhibition [2]: -19.8%

O=C1NCCN1c1ncc([N+](=O)[O-])s1
outcome [1]: inactive | activity change, negative = inhibition [2]: -7.97%

O=P(O)(O)OP(=O)(O)O
Potency [10]: > 11.4 µM | outcome [1]: inactive | activity change, negative = inhibition [2]: 3.99% [at 7.69 µM]

Cc1cc(C)c(NC(=O)C[C@H](CC(=O)O)c2cccc3ccccc23)c(C(=O)N2CCC3(CCCC3)CC2)c1
outcome [1]: inactive | Potency [3]: inactive | activity change, negative = inhibition [2]: -7.66% [at 38 µM]

N[C@@H](Cc1cc(I)c(Oc2ccc(O)c(I)c2)c(I)c1)C(=O)O
outcome [1]: inactive | activity change, negative = inhibition [2]: 7.62%

CN1C(=O)OC(C)(C)C1=O
outcome [1]: inactive | Potency [3]: inactive | activity change, negative = inhibition [2]: -1.31%

Oc1ccc(/C=C/c2cc(O)cc(O)c2)cc1
outcome [1]: inactive | Potency [4]: > 92 µM | Potency [5]: > 92 µM | Potency [6]: 52.8 µM | Potency [7]: > 92 µM | Potency [8]: > 92 µM | Potency [9]: > 92 µM

OCl
Potency [4]: > 92 µM | Potency [5]: > 92 µM | Potency [6]: > 92 µM | Potency [7]: > 92 µM | Potency [8]: > 92 µM | Potency [9]: > 92 µM

Cc1cccc(C)c1NC(=O)C1CCCCN1C (centres undefined)
outcome [1]: inactive | activity change, negative = inhibition [2]: -26%

CC(=O)[C@H]1CC[C@H]2[C@@H]3C=CC4=CC(=O)CC[C@@]4(C)[C@H]3CC[C@]12C
outcome [1]: inactive | Potency [3]: inactive

CC(=O)Oc1cc(C(F)(F)F)ccc1C(=O)O
Potency [3]: inactive | activity change, negative = inhibition [2]: 27.2%

C[C@]12CC[C@@H]3c4ccc(OC(=O)c5ccccc5)cc4CC[C@H]3[C@@H]1CC[C@@H]2O
outcome [1]: inactive

CNC(=O)c1c(I)c(C(=O)NCC(=O)Nc2c(I)c(C(=O)O)c(I)c(C(=O)NCCO)c2I)c(I)c(N(C)C(C)=O)c1I
outcome [1]: inactive | Potency [3]: inactive | activity change, negative = inhibition [2]: -16%

Cc1cc(-c2ccc(N=Nc3ccc4c(S(=O)(=O)O)cc(S(=O)(=O)O)c(N)c4c3O)c(C)c2)ccc1N=Nc1ccc2c(S(=O)(=O)O)cc(S(=O)(=O)O)c(N)c2c1O
Potency [3]: 12.6 µM (active)

CCc1cn([C@H]2C[C@H](O)[C@@H](CO)O2)c(=O)[nH]c1=O
outcome [1]: inactive | activity change, negative = inhibition [2]: 23.4%

Cn1nnnc1SCC1=C(C(=O)O)N2C(=O)[C@@H](NC(=O)[C@H](O)c3ccccc3)[C@H]2SC1
outcome [1]: inactive | activity change, negative = inhibition [2]: 5.92%

CC(=O)N=c1sc(S(N)(=O)=O)nn1C
outcome [1]: inactive | Potency [3]: inactive | activity change, negative = inhibition [2]: 0.015% and 12.3%

CN1CCc2c(c3ccccc3n2Cc2ccccc2)C1
outcome [1]: inactive | Potency [3]: 5.01 µM (active)

Cn1cc(NC(=O)c2cc(NC(=O)c3cc(NC=O)cn3C)cn2C)cc1C(=O)NCCC(=N)N
outcome [1]: inactive

O=C(O)CCC(=O)c1ccc(-c2ccccc2)cc1
outcome [1]: inactive | Potency [3]: 12.6 µM (active) | activity change, negative = inhibition [2]: -7.68%

O=C(O)Cc1nn(Cc2ccc(Br)cc2F)c(=O)c2ccccc12
Potency [3]: 31.6 µM (active)

From PubChem BioAssay (NCATS)
